Results as given in PubChem BioAssay AID1851 (National Center for Advancing Translational Sciences (NCATS), 2009).
Hit rate of the full screen: of about 16,000 compounds, about 5,800 (36%) were called active. Another 23% or so got no clear call; they are omitted. Calls follow the shape of the dose curve; as a rule, active = well fitted curve in the direction sought with a large enough effect; inconclusive = small, poorly fitted or top-dose-only effect, or effect the other way; inactive = no such curve, though single readings can be large or run the other way. This is one part of the list. Square brackets hold non-standard residues; d marks the D form. Peptide text beside a SMILES is read from it. * marks the point of attachment. ξ: configuration not given here. Cbz = O=C(OCc1ccccc1)*; ξA = CC(N)C(=O)O

Molecular target: Cytochrome P450 2C19 (Homo sapiens) (UniProt P33261)
Experiment: Cytochrome panel assay with activity outcomes
Settings: recombinant CYP, pro-luciferin dealkylation, luminescence, p450-cyp2c19; series mostly up to 57.1 µM; activity, negative = inhibition: at the top concentration
% is scaled to controls: 0 for no effect and ±100 for the full control effect.

Sequence of Cytochrome P450 2C19 (Homo sapiens) (P33261 whole entry, looked up): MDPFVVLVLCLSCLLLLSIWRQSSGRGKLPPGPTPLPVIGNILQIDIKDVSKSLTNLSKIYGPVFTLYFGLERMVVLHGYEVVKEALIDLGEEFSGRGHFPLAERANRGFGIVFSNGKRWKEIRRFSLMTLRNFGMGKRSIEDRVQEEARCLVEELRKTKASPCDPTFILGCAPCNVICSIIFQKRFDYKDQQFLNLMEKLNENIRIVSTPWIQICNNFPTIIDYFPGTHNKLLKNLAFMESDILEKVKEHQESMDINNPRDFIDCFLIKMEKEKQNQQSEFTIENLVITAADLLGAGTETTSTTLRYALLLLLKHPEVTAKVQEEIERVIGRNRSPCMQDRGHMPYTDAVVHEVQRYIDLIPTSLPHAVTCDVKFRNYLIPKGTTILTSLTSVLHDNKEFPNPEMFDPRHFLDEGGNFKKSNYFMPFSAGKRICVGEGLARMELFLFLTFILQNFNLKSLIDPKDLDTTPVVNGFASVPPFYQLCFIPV

activity, negative = inhibition, inactive:
COc1ccc(NC(=O)N2CC[C@@]3(CCCN(C(=O)c4c(C)noc4C)C3)C2)cc1 49.9%
Cn1c(=O)c(-c2cc(F)cc(F)c2)nc2cnc(Oc3ccccc3)nc21 -42.9%
O=C(Oc1ccccc1)N1CCC2(CC1)CCN(c1ccncc1)CC2 -32.8%
Cc1ccccc1-c1nc(NC2CCNCC2)c2ccccc2n1 -11.2%
O=C(c1cccc(F)c1)N1CCC2(CCN(Cc3ccccc3)CC2)CC1 -9.16%
Cc1cc(-c2n[nH]c(=S)o2)c(C)n1-c1ccccc1 -95.6%
O=C1NC(=O)C(c2ccccc2)(c2ccccc2)N1 10.9%
CCOC(=O)N1CCN(C(=O)c2cnc3n(c2=O)CCS3)CC1 -14.5%
C[C@]1(O)CC[C@H]2[C@H]3CC=C4N5CCN=C5CC[C@@]4(C)[C@H]3CC[C@@]21C 14.3% [at 11.4 µM]
O=C1Cc2c([nH]c3ccc(Br)cc23)-c2ccccc2N1 -35.7%
CN1CCN(c2ccc([N+](=O)[O-])cc2S(=O)(=O)N2CCOCC2)CC1 6.03%
COCC(=O)N1CCC2(CCCN(c3ncccn3)C2)CC1 -0.728%
CC1=NCC[N@@+]1(CCc1ccccc1)Cc1ccccc1 32.9% [at 11.4 µM]
COCCn1c(=O)c(-c2cccc(C#N)c2)nc2cnc(N3CCNCC3)nc21 -35.5%
CCS(=O)(=O)N1CCC(C(=O)NCC2CCCO2)CC1 (stereo not drawn) -8.97%
O=c1[nH]cc(CS(=O)(=O)Cc2c[nH]c(=O)[nH]c2=O)c(=O)[nH]1 41% [at 11.4 µM]
O=C(O)c1[nH]c2c([N+](=O)[O-])cc([N+](=O)[O-])cc2c1C(=O)O 39.2% [at 11.4 µM]
CC(C)Nc1cc(C(F)(F)F)nc(-c2ccccn2)n1 -40.7%
CC(C)(C)NC(=O)NC(=O)CSc1nnc2ccccn12 12.4%
CCCCc1[nH]c(=O)c(C#N)c2c1CCCC2 -19.7%
CC(C)CSC[C@@H]1O[C@H](n2cnc3c(N)nccc32)[C@H](O)[C@@H]1O 39.2% [at 11.4 µM]
CNc1ncnc2ccc(-c3ccccc3C#N)cc12 -33.6%
COC(=O)c1ccc(NC(=O)c2ccccc2)o1 -23.3%
CC(C)[C@H](CO)Nc1nc(Nc2ccc(C(=O)O)c(Cl)c2)c2ncn(C(C)C)c2n1 -34.9%
O=C(c1ccncc1)N1CCC2(CCN(Cc3ccncc3)CC2)CC1 -43.2%
O=C1C(=O)N(Cc2ccc(Cl)c(Cl)c2)c2ccccc21 -16.7%
O=C(CCCN1CCC(O)(c2cccc(C(F)(F)F)c2)CC1)c1ccc(F)cc1 -23.7%
CCOC(=O)C(C)(C)[C@H](O)C(C)C 3.67% [at 11.4 µM]
COc1cc2c(cc1OC)C(C(=O)Nc1ccccn1)C(c1cccnc1)N(C)C2=O (stereo not drawn) -28.9%
CN(C)C(=O)CSC1c2ccccc2C(=O)N1c1ccccc1 (stereo not drawn) -16%
CCS(=O)(=O)N1CCC[C@H]2CN3CCc4cc(OC)ccc4[C@@H]3C[C@@H]21 -31.5%
COc1ccc(Oc2ncc3nc(C)c(=O)n(C)c3n2)cc1 -36%
OC[C@@H]1O[C@@H](n2cnc3c(N[C@H]4CCC[C@@H]4O)ncnc32)[C@H](O)[C@H]1O -26.2%
O=C(Nc1ccc([N+](=O)[O-])cc1Cl)c1cc(Cl)ccc1O -30.4%
CC(CO)(CO)N=Cc1cc(I)cc(I)c1O -13.1% [at 11.4 µM]
OC[C@@H](O)[C@@H](O)[C@@H](O)[C@@H](O)c1nc2ccc(Cl)cc2[nH]1 -0.441% [at 11.4 µM]
O=[N+]([O-])c1nccn1C[C@H](O)CN1CCCCC1 22.6% [at 11.4 µM]
COC(=O)Cc1c(C)nc2nc(NCc3ccccc3OC)[nH]n2c1=O -29.7%
c1ccc([P+](CC[P+](c2ccccc2)(c2ccccc2)c2ccccc2)(c2ccccc2)c2ccccc2)cc1 -40.8% [at 11.4 µM]
O=S(=O)(O)c1cc(N=Nc2cccc3ccccc23)c(O)c2ncccc12 -29.3% [at 11.4 µM]
O=C1CCCC=C1[C@H](O)c1ccc([N+](=O)[O-])cc1 -22% [at 11.4 µM]
COC(=O)C/C=C1\c2ccccc2[C@H](OC)[C@H]1C 23.9% [at 11.4 µM]
CC(=O)O[C@]1(C)N=NC2(CCCCC2)O1 5.37% [at 11.4 µM]
Nc1nc(SCc2ccccc2Cl)cc(C(=O)O)n1 35% [at 11.4 µM]
COc1ccc2c3c([nH]c2c1)[C@H]1C[C@@H]2[C@@H](C[C@@H](O)[C@H](OC)[C@H]2C(=O)O)CN1CC3 19% [at 11.4 µM]
COC(=O)C/C=C\[C@@H](C)[C@@H](/C=N\OC[C@@H](O)COCc1ccco1)OC -19.2% [at 11.4 µM]
CO[C@@H]1COC(=O)C/C=C\[C@@H](C)[C@H](OC)COC(=O)[C@@H](C)COC(=O)C/C=C\[C@H]1C 4.43% [at 11.4 µM]

AC50, inactive:
CS(=O)(=O)N1CCC2(CC1)CN(Cc1nccs1)C2
Cc1noc(C)c1C(=O)N1CCC2(CCN(Cc3ccncc3)CC2)CC1
Cn1c(=O)c2[nH]c(-c3ccccc3)nc2n(C)c1=O

AC50, active:
COc1ccccc1N1CCN(c2nc(-c3ccccc3)cc(C(F)(F)F)n2)CC1 1 µM
O=C(Oc1ccccc1)N1CCC2(CCCN(c3ccccc3)C2)CC1 15.8 µM
Cc1ccc(C(OC(=O)c2ccco2)C(=O)NC2CCCCC2)cc1 (stereo not drawn) 17.8 µM
Cc1c(NCc2cc(Cl)ccc2O)c(=O)n(-c2ccccc2)n1C 5.62 µM
Cc1ccc(COc2ccc(Br)cc2/C=N/O)cc1 1 µM
CN(/C=C/C(=O)C(F)(F)F)Cc1ccccc1 8.91 µM
Cc1cccc(CNc2ncncc2-c2ccccc2Cl)c1 1 µM
O=C(/C=C/c1ccc2c(c1)OCO2)NCCSCc1cccc(Cl)c1 3.16 µM
CCN(CC(=O)NCc1cccs1)S(=O)(=O)c1ccc(C(C)C)cc1 5.62 µM
FC(F)(F)c1nc(N2CCCC2)ncc1-c1nnnn1-c1ccccc1 0.631 µM
O=C(SCc1cccc2ccccc12)c1ccc(Cl)cc1 1.58 µM
CCNC(=O)c1ccc(-n2nc(C)cc2-c2ccccc2)cc1 11.2 µM
COC(=O)C1Cc2c([nH]c3ccccc23)CN1 (stereo not drawn) 3.98 µM
Cc1ccc(Sc2nc(C)cc(C)c2S(C)(=O)=O)cc1 3.16 µM
Cc1ccc2c(c1)C1(SCCS1)C(=O)N2 25.1 µM
O=C1Nc2ccccc2/C1=N/c1sc2c(c1C(=O)NCCc1ccccc1)CCCC2 2.51 µM
COC(=O)c1ccc(OCC2c3cc(OC)c(OC)cc3CCN2C(=O)C2CC2)cc1 (stereo not drawn) 2.51 µM
O=C(c1ccc2c(=O)n(Cc3ccco3)c(=S)[nH]c2c1)N1CCN(c2ccccc2)CC1 2.24 µM
O=C1c2ccccc2S(=O)(=O)N1CCCCN1CCN(c2ncccn2)CC1 0.631 µM
COc1ccc(NC(=S)N(CCc2nc3cc(C)c(C)cc3[nH]2)Cc2cccnc2)cc1 14.1 µM
Cc1ccc2c(c1)N(CC(=O)NC1CCCc3ccccc31)C(=O)CO2 (stereo not drawn) 2.51 µM
Cc1cccc(NC(=O)C2(c3ccc([N+](=O)[O-])cc3)CCCC2)c1 0.891 µM
Clc1ccc(Cl)c(Nc2ccnc(SCc3ccccc3)n2)c1 5.01 µM
Cc1ccccc1C(=O)Nc1cccc(NC(=S)NC(=O)c2cccs2)c1 3.55 µM
CCCCSc1nc(C)cc(NC(=S)Nc2ccc(OC)cc2)n1 2.51 µM
COc1ccc(N2C(=O)CC(S/C(N)=N/N=C(\C)c3cccs3)C2=O)cc1 (stereo not drawn) 7.08 µM
C[C@@H]1CC[C@H]2C(=O)O[C@H](CN=[N+]=[N-])CN2[C@@H]1c1ccc(Br)cc1 0.398 µM
Cc1ccc(C(CC(N)=O)c2ccco2)cc1 (stereo not drawn) 14.1 µM
CCOC(=O)CC(NC(=O)c1ccco1)c1ccc(OC)cc1 (stereo not drawn) 14.1 µM
FC(F)Sc1ccc(N=C2NN=C(c3ccc4c(c3)OCCO4)CS2)cc1 2.24 µM
COc1ccc(CNc2ccnc(-c3c(C)noc3C)n2)c(OC)c1 1.58 µM
O=S(=O)(c1ccccc1)N1CCC[C@@]2(CCN(c3ccccc3)C2)C1 0.316 µM
CN1CCN(c2ncnc3ccc(-c4ccccc4Cl)cc23)CC1 3.98 µM
COc1ccc(CNc2ncncc2-c2ccc(N(C)C)cc2)c(OC)c1 1.58 µM
O=C(c1ccc2c(=O)n(CC3CCCO3)c(=S)[nH]c2c1)N1CCN(c2ccccc2)CC1 (stereo not drawn) 11.2 µM
O=C1C2CCCN2C(c2ccc(F)cc2)N1c1nccs1 (stereo not drawn) 14.1 µM
Cc1ccccc1Cn1nc(C)c(NC(=O)c2sc3ccccc3c2Cl)c1C 14.1 µM
CNc1ccc(Br)cc(C(=O)/C=C/c2ccc3c(c2)OCO3)c1=O 1.78 µM
COc1ccc2[nH]cc(CCNc3ccnc(-c4c(C)noc4C)n3)c2c1 1.58 µM
CCc1ccccc1N1C(=O)c2cccc3c(N4CCOCC4)c([N+](=O)[O-])cc(c23)C1=O 3.98 µM
Cc1cc(/C=N/n2cnnc2)c(C)n1-c1ccc(OCc2ccccc2F)cc1 2 µM
CN(Cc1cc(C(C)(C)C)cc(Br)c1O)Cc1cc(C(C)(C)C)cc(Br)c1O 3.16 µM
O=C(Oc1ccccc1N1C(=O)C2CCCCC2C1=O)c1ccccc1 (stereo not drawn) 25.1 µM
O=C(Nc1ccc2c(c1)OCCO2)C1CCN(C(=O)c2ccccc2)CC1 22.4 µM
Cc1ccc(C)n1CCN1CCN(CC(=O)Nc2cc(C(F)(F)F)ccc2Cl)CC1 10 µM
O=C(O)c1ccc2c3c1cccc3c(=O)n1c3ccccc3nc21 3.98 µM
Clc1ccccc1-c1nccc(NCCN2CCOCC2)n1 5.01 µM
COC(=O)CNC(=O)C(C)NC(=O)CNC(=O)OCc1ccccc1 (stereo not drawn) (Cbz-Gly-[ξA]-Gly-OMe) 31.6 µM
